Source: PubChem BioAssay AID1159580 (chemical genetic matrix, 2015)
Where “and” joins values, the source holds several entries; their conditions need not be identical. Identical values can stand only once. Among all 5,500 compounds or so, about 2,000 (36%) were called active. About 18% were inconclusive and are not listed. Rule as the data show it: active = normalized growth mostly below about 0.91 (no sharp cut-off); inconclusive = no clear call, values can overlap the other calls; inactive = mostly above about 0.92. This is one part of the list. Where a structure was tested more than once in an assay, its records may differ in their call.

Assay: chemical genetic growth profiling, strain panel (AID 1159580);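 also: tested at 20 µM; growth read once vehicle control cultures reached saturation at 30 °C; 1 = growth at the plate median or of vehicle wells; lower values mean less growth of the strain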
Settings: growth OD

With `NCC(O)c1ccc(O)cc1` (stereo not given) as the molecule, how does the normalized growth (S. cerevisiae deletion strains, locus YKL009W, strain mrt4, stronger effect = lower value) read?
The normalized growth was 1.01 (inactive).

And the normalized growth (S. cerevisiae deletion strains, locus YKL068W, stronger effect = lower value)?
The normalized growth was 0.984 (inactive).

What about the normalized growth (S. cerevisiae deletion strains, locus YKL085W, strain MDH1 (second series), stronger effect = lower value) of the same molecule?
Its normalized growth is 0.989 (inactive).

And the normalized growth (S. cerevisiae deletion strains, locus YKL085W, strain MDH1, stronger effect = lower value)?
The normalized growth was 0.989 (inactive).

And the normalized growth (S. cerevisiae deletion strains, locus YKL160W, strain elf1, stronger effect = lower value)?
Its normalized growth is 0.998 (inactive).

And the normalized growth (S. cerevisiae deletion strains, locus YKL190W, strain CNB1, stronger effect = lower value)?
The normalized growth was 1 (inactive).

What about the normalized growth (S. cerevisiae deletion strains, locus YKR001C, strain vps1, stronger effect = lower value) of the same molecule?
Its normalized growth is 0.967 (inactive).

What about the normalized growth (S. cerevisiae deletion strains, locus YKR026C, strain gcn3, stronger effect = lower value) of the same molecule?
Its normalized growth is 0.998 (inactive).

What about the normalized growth (S. cerevisiae deletion strains, locus YKR091W, strain srl3, stronger effect = lower value) of the same molecule?
Its normalized growth is 0.999 (inactive).

And the normalized growth (S. cerevisiae deletion strains, locus YLL001W, strain dnm1, stronger effect = lower value)?
The normalized growth was 1 (inactive).

What about the normalized growth (S. cerevisiae deletion strains, locus YLL026W, stronger effect = lower value) of the same molecule?
Its normalized growth is 0.99 (inactive).

What about the normalized growth (S. cerevisiae deletion strains, locus YLL041C, strain sdh2, stronger effect = lower value) of the same molecule?
The normalized growth was 1.01 (inactive).

What about the normalized growth (S. cerevisiae deletion strains, locus YLR027C, strain aat2, stronger effect = lower value) of the same molecule?
The normalized growth was 0.993 (inactive).

And the normalized growth (S. cerevisiae deletion strains, locus YLR039C, strain RIC1, stronger effect = lower value)?
Its normalized growth is 1.02 (inactive).

What about the normalized growth (S. cerevisiae deletion strains, locus YLR058C, strain SHM2, stronger effect = lower value) of the same molecule?
The normalized growth was 0.995 (inactive).

What about the normalized growth (S. cerevisiae deletion strains, locus YLR102C, strain apc9, stronger effect = lower value) of the same molecule?
The normalized growth was 0.972 (inactive).

And the normalized growth (S. cerevisiae deletion strains, locus YLR113W, strain HOG1, stronger effect = lower value)?
The normalized growth was 1.02 (inactive).

What about the normalized growth (S. cerevisiae deletion strains, locus YLR221C, strain rsa3, stronger effect = lower value) of the same molecule?
The normalized growth was 1 (inactive).

And the normalized growth (S. cerevisiae deletion strains, locus YLR258W, strain gsy2, stronger effect = lower value)?
The normalized growth was 1.01 (inactive).

What about the normalized growth (S. cerevisiae deletion strains, locus YLR262C, strain YPT6 (second series), stronger effect = lower value) of the same molecule?
The normalized growth was 0.983 (inactive).

What about the normalized growth (S. cerevisiae deletion strains, locus YLR262C, strain YPT6, stronger effect = lower value) of the same molecule?
The normalized growth was 1.06 (inactive).

And the normalized growth (S. cerevisiae deletion strains, locus YLR268W, strain sec22, stronger effect = lower value)?
The normalized growth was 0.922 (inactive).

And the normalized growth (S. cerevisiae deletion strains, locus YLR320W, strain mms22, stronger effect = lower value)?
The normalized growth was 1.04 (inactive).

What about the normalized growth (S. cerevisiae deletion strains, locus YLR330W, strain CHS5, stronger effect = lower value) of the same molecule?
The normalized growth was 0.996 (inactive).

And the normalized growth (S. cerevisiae deletion strains, locus YLR342W, strain FKS1 (second series), stronger effect = lower value)?
The normalized growth was 1.03 (inactive).

What about the normalized growth (S. cerevisiae deletion strains, locus YLR342W, strain FKS1, stronger effect = lower value) of the same molecule?
The normalized growth was 0.981 (inactive).

What about the normalized growth (S. cerevisiae deletion strains, locus YLR357W, strain rsc2, stronger effect = lower value) of the same molecule?
Its normalized growth is 0.973 (inactive).

What about the normalized growth (S. cerevisiae deletion strains, locus YLR370C, strain arc18, stronger effect = lower value) of the same molecule?
The normalized growth was 1.01 (inactive).

And the normalized growth (S. cerevisiae deletion strains, locus YLR371W, strain rom2, stronger effect = lower value)?
The normalized growth was 0.981 (inactive).

What about the normalized growth (S. cerevisiae deletion strains, locus YLR384C, strain iki3, stronger effect = lower value) of the same molecule?
The normalized growth was 1 (inactive).

And the normalized growth (S. cerevisiae deletion strains, locus YLR418C, strain cdc73, stronger effect = lower value)?
The normalized growth was 0.967 (inactive).

What about the normalized growth (S. cerevisiae deletion strains, locus YML016C, strain PPZ1, stronger effect = lower value) of the same molecule?
Its normalized growth is 0.998 (inactive).

What about the normalized growth (S. cerevisiae deletion strains, locus YML032C, strain rad52, stronger effect = lower value) of the same molecule?
Its normalized growth is 0.962 (inactive).

And the normalized growth (S. cerevisiae deletion strains, locus YML120C, strain ndi1, stronger effect = lower value)?
Its normalized growth is 1.01 (inactive).

And the normalized growth (S. cerevisiae deletion strains, locus YML124C, strain tub3, stronger effect = lower value)?
The normalized growth was 0.99 (inactive).

And the normalized growth (S. cerevisiae deletion strains, locus YMR058W, strain fet3, stronger effect = lower value)?
The normalized growth was 1.02 (inactive).

What about the normalized growth (S. cerevisiae deletion strains, locus YMR078C, strain ctf18, stronger effect = lower value) of the same molecule?
The normalized growth was 0.968 (inactive).

And the normalized growth (S. cerevisiae deletion strains, locus YMR125W, strain sto1, stronger effect = lower value)?
Its normalized growth is 0.993 (inactive).

And the normalized growth (S. cerevisiae deletion strains, locus YMR129W, stronger effect = lower value)?
The normalized growth was 1.01 (inactive).

What about the normalized growth (S. cerevisiae deletion strains, locus YMR205C, strain PFK2, stronger effect = lower value) of the same molecule?
Its normalized growth is 0.994 (inactive).

And the normalized growth (S. cerevisiae deletion strains, locus YMR223W, strain ubp8, stronger effect = lower value)?
The normalized growth was 0.997 (inactive).

And the normalized growth (S. cerevisiae deletion strains, locus YMR231W, strain pep5, stronger effect = lower value)?
The normalized growth was 0.995 (inactive).

And the normalized growth (S. cerevisiae deletion strains, locus YMR263W, strain SAP30, stronger effect = lower value)?
The normalized growth was 0.727 (active) and 1 (inactive).

What about the normalized growth (S. cerevisiae deletion strains, locus YMR307W, strain GAS1, stronger effect = lower value) of the same molecule?
The normalized growth was 0.985 (inactive).

And the normalized growth (S. cerevisiae deletion strains, locus YNL067W, strain RPL9B, stronger effect = lower value)?
The normalized growth was 0.991 (inactive).

And the normalized growth (S. cerevisiae deletion strains, locus YNL071W, strain lat1, stronger effect = lower value)?
Its normalized growth is 1.01 (inactive).

What about the normalized growth (S. cerevisiae deletion strains, locus YNL128W, strain TEP1, stronger effect = lower value) of the same molecule?
The normalized growth was 0.993 (inactive).

What about the normalized growth (S. cerevisiae deletion strains, locus YNL153C, strain GIM3, stronger effect = lower value) of the same molecule?
The normalized growth was 0.991 (inactive) and 1.02 (inactive).

What about the normalized growth (S. cerevisiae deletion strains, locus YNL175C, strain NOP13, stronger effect = lower value) of the same molecule?
The normalized growth was 1.01 (inactive).

And the normalized growth (S. cerevisiae deletion strains, locus YNL183C, strain NPR1, stronger effect = lower value)?
Its normalized growth is 0.918 (inactive).

And the normalized growth (S. cerevisiae deletion strains, locus YNL197C, strain WHI3, stronger effect = lower value)?
The normalized growth was 1.04 (inactive).

What about the normalized growth (S. cerevisiae deletion strains, locus YNL209W, strain ssb2, stronger effect = lower value) of the same molecule?
Its normalized growth is 1.02 (inactive).

What about the normalized growth (S. cerevisiae deletion strains, locus YNL224C, strain SQS1, stronger effect = lower value) of the same molecule?
The normalized growth was 1.01 (inactive).

What about the normalized growth (S. cerevisiae deletion strains, locus YNL233W, strain BNI4, stronger effect = lower value) of the same molecule?
Its normalized growth is 0.977 (inactive).

What about the normalized growth (S. cerevisiae deletion strains, locus YNL248C, strain rpa49, stronger effect = lower value) of the same molecule?
Its normalized growth is 1.02 (inactive).

What about the normalized growth (S. cerevisiae deletion strains, locus YNL250W, strain rad50, stronger effect = lower value) of the same molecule?
The normalized growth was 0.976 (inactive).

What about the normalized growth (S. cerevisiae deletion strains, locus YNL271C, strain bni1, stronger effect = lower value) of the same molecule?
The normalized growth was 0.967 (inactive).

And the normalized growth (S. cerevisiae deletion strains, locus YNL298W, strain CLA4, stronger effect = lower value)?
Its normalized growth is 0.966 (inactive).

And the normalized growth (S. cerevisiae deletion strains, locus YNL307C, strain MCK1, stronger effect = lower value)?
The normalized growth was 0.985 (inactive).

And the normalized growth (S. cerevisiae deletion strains, locus YNL322C, strain KRE1 (second series), stronger effect = lower value)?
The normalized growth was 1 (inactive).

And the normalized growth (S. cerevisiae deletion strains, locus YNL322C, strain KRE1, stronger effect = lower value)?
Its normalized growth is 0.999 (inactive) and 1.02 (inactive).

What about the normalized growth (S. cerevisiae deletion strains, locus YNR049C, strain mso1, stronger effect = lower value) of the same molecule?
The normalized growth was 1 (inactive).

What about the normalized growth (S. cerevisiae deletion strains, locus YNR052C, strain pop2, stronger effect = lower value) of the same molecule?
The normalized growth was 0.982 (inactive).

And the normalized growth (S. cerevisiae deletion strains, locus YOL006C, strain TOP1, stronger effect = lower value)?
Its normalized growth is 0.943 (inactive).

What about the normalized growth (S. cerevisiae deletion strains, locus YOL012C, strain htz1) of the same molecule?
Its normalized growth is 2.07 [resistant] (active).

What about the normalized growth (S. cerevisiae deletion strains, locus YOL147C, strain pex11, stronger effect = lower value) of the same molecule?
The normalized growth was 0.976 (inactive).

And the normalized growth (S. cerevisiae deletion strains, locus YOR001W, strain rrp6, stronger effect = lower value)?
Its normalized growth is 0.989 (inactive).

And the normalized growth (S. cerevisiae deletion strains, locus YOR061W, strain CKA2, stronger effect = lower value)?
The normalized growth was 0.991 (inactive).

What about the normalized growth (S. cerevisiae deletion strains, locus YOR069W, strain VPS5, stronger effect = lower value) of the same molecule?
Its normalized growth is 0.995 (inactive).

What about the normalized growth (S. cerevisiae deletion strains, locus YOR070C, strain gyp1, stronger effect = lower value) of the same molecule?
The normalized growth was 1 (inactive).

What about the normalized growth (S. cerevisiae deletion strains, locus YOR080W, strain dia2, stronger effect = lower value) of the same molecule?
The normalized growth was 0.985 (inactive).

And the normalized growth (S. cerevisiae deletion strains, locus YOR083W, strain WHI5 (second series), stronger effect = lower value)?
Its normalized growth is 1.01 (inactive).

What about the normalized growth (S. cerevisiae deletion strains, locus YOR083W, strain WHI5, stronger effect = lower value) of the same molecule?
The normalized growth was 0.977 (inactive).

What about the normalized growth (S. cerevisiae deletion strains, locus YOR106W, strain vam3, stronger effect = lower value) of the same molecule?
The normalized growth was 1.02 (inactive).

What about the normalized growth (S. cerevisiae deletion strains, locus YOR136W, strain idh2, stronger effect = lower value) of the same molecule?
Its normalized growth is 0.982 (inactive).

What about the normalized growth (S. cerevisiae deletion strains, locus YOR144C, strain elg1, stronger effect = lower value) of the same molecule?
Its normalized growth is 0.976 (inactive).

And the normalized growth (S. cerevisiae deletion strains, locus YOR184W, strain ser1, stronger effect = lower value)?
The normalized growth was 0.971 (inactive).

And the normalized growth (S. cerevisiae deletion strains, locus YOR231W, strain MKK1, stronger effect = lower value)?
Its normalized growth is 1.01 (inactive).

What about the normalized growth (S. cerevisiae deletion strains, locus YOR265W, strain rbl2, stronger effect = lower value) of the same molecule?
Its normalized growth is 1 (inactive).

What about the normalized growth (S. cerevisiae deletion strains, locus YOR270C, strain vph1, stronger effect = lower value) of the same molecule?
The normalized growth was 1.06 (inactive).

What about the normalized growth (S. cerevisiae deletion strains, locus YOR290C, strain snf2, stronger effect = lower value) of the same molecule?
Its normalized growth is 1 (inactive).

What about the normalized growth (S. cerevisiae deletion strains, locus YOR316C, strain cot1, stronger effect = lower value) of the same molecule?
Its normalized growth is 0.974 (inactive).

What about the normalized growth (S. cerevisiae deletion strains, locus YPL051W, strain arl3, stronger effect = lower value) of the same molecule?
Its normalized growth is 0.995 (inactive).

What about the normalized growth (S. cerevisiae deletion strains, locus YPL055C, strain LGE1, stronger effect = lower value) of the same molecule?
The normalized growth was 1.02 (inactive) and 1.01 (inactive).

And the normalized growth (S. cerevisiae deletion strains, locus YPL078C, strain atp4, stronger effect = lower value)?
The normalized growth was 1.01 (inactive).

What about the normalized growth (S. cerevisiae deletion strains, locus YPL106C, strain sse1, stronger effect = lower value) of the same molecule?
The normalized growth was 0.971 (inactive).

And the normalized growth (S. cerevisiae deletion strains, locus YPL240C, strain hsp82, stronger effect = lower value)?
Its normalized growth is 1 (inactive).

What about the normalized growth (S. cerevisiae deletion strains, locus YPL241C, strain CIN2, stronger effect = lower value) of the same molecule?
Its normalized growth is 1 (inactive) and 1.01 (inactive).

And the normalized growth (S. cerevisiae deletion strains, locus YPL256C, strain CLN2, stronger effect = lower value)?
The normalized growth was 0.97 (inactive).

What about the normalized growth (S. cerevisiae deletion strains, locus YPR119W, strain clb2, stronger effect = lower value) of the same molecule?
Its normalized growth is 0.968 (inactive).

And the normalized growth (S. cerevisiae deletion strains, locus YPR141C, strain kar3, stronger effect = lower value)?
The normalized growth was 0.976 (inactive).

What about the normalized growth (S. cerevisiae deletion strains, locus YPR163C, strain tif3, stronger effect = lower value) of the same molecule?
Its normalized growth is 0.971 (inactive).

And the normalized growth (S. cerevisiae deletion strains, locus YPR167C, strain met16, stronger effect = lower value)?
The normalized growth was 0.974 (inactive).

And the normalized growth (S. cerevisiae deletion strains, strain wtn01, stronger effect = lower value)?
The normalized growth was 0.969 (inactive).

What about the normalized growth (S. cerevisiae strains, strain wild type, stronger effect = lower value) of the same molecule?
The normalized growth was 1 (inactive).
